Experimental data published in PubChem BioAssay (NCI).
The panel holds about 83,000 compounds, 20% with a hit somewhere; the sample as a whole holds those more often.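 Step 1: grow cells in 96-well plates. Step 2: add test compound at a single concentration. Step 3: incubate 48 h. Step 4: record percent growth.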 Active and inactive are the calls of the source. How the source made its calls: active means growth percent below 10; inactive means the rest.

How the values were obtained:
Assay in all cases: NCI-60 one-dose screen, 48 h (100 = growth as untreated, 0 = no growth, -100 = all killed)
Conditions in all cases: 10 µM unless noted
SK-MEL-2 melanoma = system: SK-MEL-2 melanoma
EKVX NSCLC = system: EKVX NSCLC
SN12C renal = system: SN12C renal
UO-31 renal = system: UO-31 renal
TK-10 renal = system: TK-10 renal
ACHN renal = system: ACHN renal
A498 renal = system: A498 renal
CCRF-CEM leukemia = system: CCRF-CEM leukemia
MOLT-4 leukemia = system: MOLT-4 leukemia
CAKI-1 renal = system: CAKI-1 renal

Measured: growth

CCS(=O)(=O)Nc1ccc(C(=O)CC2(O)C(=O)Nc3ccccc32)cc1 (stereo unspecified)
inactive: SK-MEL-2 melanoma 113% | EKVX NSCLC 91.8% | SN12C renal 97.4% | UO-31 renal 67.7% | TK-10 renal 122% | ACHN renal 95.3% | A498 renal 103% | CCRF-CEM leukemia 99.7% | MOLT-4 leukemia 102%

Cc1ccc(C)c(NC2=C(Cl)C(=O)c3nc(C)ccc3C2=O)c1
active: SK-MEL-2 melanoma -36.2% | EKVX NSCLC 1.21% | SN12C renal -81.7% | UO-31 renal -81.4% | ACHN renal -96.3% | CCRF-CEM leukemia 0.186% | MOLT-4 leukemia -11%
inactive: TK-10 renal 147% | A498 renal 83.8%

Brc1cccc(-c2cc(-c3cnc4c(c3)OCCO4)n[nH]2)c1
inactive: SK-MEL-2 melanoma 52.1% | EKVX NSCLC 50.4% | SN12C renal 62.8% | UO-31 renal 51% | TK-10 renal 89.9% | ACHN renal 51.6% | CAKI-1 renal 51.8% | CCRF-CEM leukemia 36.7% | MOLT-4 leukemia 34.1%

O=C1[C@@H]2Cc3c([nH]c4ccccc34)[C@@H](c3ccc(Cl)cc3)N2C(=O)CN1C1CCN(Cc2ccccc2)CC1
inactive: SK-MEL-2 melanoma 92.7% | EKVX NSCLC 54.6% | SN12C renal 55% | UO-31 renal 30.5% | TK-10 renal 78.9% | ACHN renal 51.4% | A498 renal 76.1% | CCRF-CEM leukemia 20.1% | MOLT-4 leukemia 13.5%

C#C[C@]1(O)CC[C@H]2[C@@H]3CC=C4c5sc(Nc6ccc(C)cn6)nc5CC[C@]4(C)[C@H]3CC[C@@]21C
active: SK-MEL-2 melanoma -25.1% | EKVX NSCLC -21.7% | UO-31 renal -63.7% | A498 renal -26.5% | MOLT-4 leukemia -42.3%
inactive: SN12C renal 45.9% | TK-10 renal 18.6% | ACHN renal 17.4% | CCRF-CEM leukemia 10.6%

COc1ccccc1Cn1cc(C#N)c(N)c1C(=O)c1ccc(Br)cc1
inactive: SK-MEL-2 melanoma 98.6% | EKVX NSCLC 85.2% | SN12C renal 92.1% | UO-31 renal 78.1% | TK-10 renal 108% | ACHN renal 96.6% | A498 renal 77.7% | CCRF-CEM leukemia 91.4% | MOLT-4 leukemia 85.4%

NC1CC2(CCN(c3cnc(C(=O)Nc4cc(F)cc5cccnc45)cn3)CC2)C1
inactive: SK-MEL-2 melanoma 101% | EKVX NSCLC 81.9% | SN12C renal 72.5% | UO-31 renal 76.1% | TK-10 renal 88% | ACHN renal 79% | CAKI-1 renal 79.3% | CCRF-CEM leukemia 34.7% | MOLT-4 leukemia 40.8%

COc1cc2cc(Oc3ccc(NC(=O)c4cc(C(F)(F)F)cc(C(F)(F)F)c4)cc3)c(C)nc2cc1OCCN1CCOCC1
inactive: SK-MEL-2 melanoma 101% | EKVX NSCLC 57.7% | SN12C renal 83% | UO-31 renal 55.8% | TK-10 renal 105% | ACHN renal 77.3% | CAKI-1 renal 52.8% | CCRF-CEM leukemia 45% | MOLT-4 leukemia 66.1%

Cc1[nH]c(C(=O)Nc2ccccc2OCc2cccc(C(=O)NC3CCCNC3)c2)c(Cl)c1Cl (stereo unspecified)
active: EKVX NSCLC -80.4% | SN12C renal -72.9% | UO-31 renal -13% | TK-10 renal -75% | ACHN renal -86.8% | CCRF-CEM leukemia 2.33% | MOLT-4 leukemia -25.3%
inactive: SK-MEL-2 melanoma 102% | A498 renal 66.2%

CCC(=C(c1ccc(OCCN(C)C)cc1)c1ccc(OCCN(C)C)cc1)c1ccc(Cl)cc1
active: SK-MEL-2 melanoma -41.8% | EKVX NSCLC 7.78% | SN12C renal -33.2% | UO-31 renal -71.9% | ACHN renal -78.5% | CAKI-1 renal -53.6% | CCRF-CEM leukemia -50.8% | MOLT-4 leukemia -50.2%
inactive: TK-10 renal 60.2%

CCCCSC1=C(Cl)CN(c2ccc(Cl)cc2)C1=O
inactive: SK-MEL-2 melanoma 103% | EKVX NSCLC 101% | SN12C renal 104% | UO-31 renal 91.1% | TK-10 renal 140% | ACHN renal 104% | A498 renal 101% | CCRF-CEM leukemia 89.9% | MOLT-4 leukemia 86.2%

CC(C)NC(=O)c1cc(-c2ccc(NC(=O)Nc3ccc(F)c(C(F)(F)F)c3)cc2)nc2cccnc12
inactive: SK-MEL-2 melanoma 107% | EKVX NSCLC 95.3% | SN12C renal 98.4% | UO-31 renal 92.3% | TK-10 renal 96.6% | ACHN renal 90.5% | CAKI-1 renal 97.7% | CCRF-CEM leukemia 90.2% | MOLT-4 leukemia 117%

Cc1ncn(-c2ccc(/C=N/Nc3ccnc4cc(Cl)ccc34)cc2)c1C
active: SK-MEL-2 melanoma -17.3% | SN12C renal -55.8% | UO-31 renal -66.9% | TK-10 renal -11.7% | ACHN renal -91.1% | CCRF-CEM leukemia 3.17% | MOLT-4 leukemia 1.04%
inactive: EKVX NSCLC 99.8% | A498 renal 86.5%

CN(C)c1cccc2c(S(=O)(=O)Nc3cccc(-c4csc(NC(=O)CCCCCN5CCN(CCO)CC5)n4)c3)cccc12
inactive: SK-MEL-2 melanoma 99.7% | EKVX NSCLC 85% | SN12C renal 80.1% | UO-31 renal 86.4% | TK-10 renal 120% | CAKI-1 renal 86.1% | A498 renal 101% | CCRF-CEM leukemia 72.8% | MOLT-4 leukemia 47.5%
